Vaccinia mCherry: inhibitors of vaccinia virus infection (mCherry reporter signal). hit rate 0.63% among 310,000. Potency, µM (series often up to 36.5 µM), inactives show at the highest dose activity change, negative = inhibition, actives largely listed as inhibitors. Vaccinia virus mCherry reporter infection, fluorescence; calls by dose curve; tested in A549 cells; further: potency means the concentration at half of the fitted maximal effect; on the % scale 0 is the no-effect control and ±100 the full control effect; nearly all actives have a fitted effect of over 35% in size
NS1 inh: blocks influenza NS1 protein function; Potency, µM (doses to about 46.1 µM), for the others: at the highest dose activity, positive = more growth; hit rate 0.4% among 270,000; AID 2326; calls by dose curve; further: potency means the concentration at half of the fitted maximal effect; actives are rising curves; nearly all actives have a fitted effect of over 50% in size
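S. cerevisiae expressing influenza A NS1, grown in glucose, washed, then diluted 1:100 into pH 6.0 -URA galactose medium with 23 nl compound. Growth recovery read as OD600; NS1-free strain serves as control.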
Pf growth 48h: inhibits P. falciparum growth in the first generation, 48 h. hit rate 5.9% among 310,000. P. falciparum luciferase growth in erythrocytes, 48 h. Potency, µM (titrated, usually from 28.7 µM), for the others: at the highest dose activity change, negative = inhibition, most hits filed as inhibitors; further: potency means the concentration at half of the fitted maximal effect; on the % scale 0 is the no-effect control and ±100 the full control effect
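In quantitative HTS format, infected erythrocytes bearing luciferase-reporter parasites were treated for a single generation at 37 C. Luminescence after adding detection reagent served as the growth measure.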
HCV inhibitor: blocks hepatitis C virus | hit rate 3.4% among 340,000 | AID 651820 | Huh7.5.1 HCVcc-Cre infection, luciferase reporter, 44 h | Potency, µM (top dose mostly 41.8 µM), without a hit: top-dose activity change, negative = inhibition, hits mostly inhibitors; further: potency means the concentration at half of the fitted maximal effect; on the % scale 0 is the no-effect control and ±100 the full control effect
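Reporter virus HCVcc-Cre (~0.5 moi) infects cells exposed to compound; seeding density 1,000 cells/well with 4 h settling beforehand. Luminescence, 15 sec read, taken 44 h post-infection following a 15 min RT substrate incubation.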
Pf growth 96h: P. falciparum growth inhibition at 96 hour, primary screen for plastid delayed-death inhibitors; P. falciparum luciferase reporter growth, 96 h; Potency, µM (titrated, usually from 28.7 µM), without a hit: at the highest dose activity change, negative = inhibition, usual class: inhibitors; hit rate 6.9% among 320,000; further: potency means the concentration at half of the fitted maximal effect; on the % scale 0 is the no-effect control and ±100 the full control effect
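Parasite growth measured via integrated firefly luciferase reporter in P. falciparum. Infected erythrocytes at 2% hematocrit, 0.05% parasitemia final were treated 96 hours at 37 C under 5% CO2, and luminescence was read.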
Vaccinia Venus: inhibitors of vaccinia virus (Venus reporter); Vaccinia virus Venus reporter expression, fluorescence; Potency, µM (top dose mostly 36.5 µM), without a hit: at the highest dose activity change, negative = inhibition, most hits filed as inhibitors; hit rate 0.46% among 330,000; calls by dose curve; tested in A549 cells; further: potency means the concentration at half of the fitted maximal effect; on the % scale 0 is the no-effect control and ±100 the full control effect; nearly all actives have a fitted effect of over 30% in size
NS1 inh valid: validation of influenza NS1 protein function inhibitors; activity change, negative = inhibition, % at 32.9 µM; 1,400 tested, under 10 active; influenza NS1 function cell assay, 15-point titration; shares compounds with NS1 inh; AID 492980; calls by dose curve; further: 0% is about no effect
PR8 titer: influenza virus titer reduction, NS1 project; shares compounds with NS1 inh; MDCK infected influenza A/PR/8/34, virus titer TCID50; hits give low values; virus titer (log TCID50), log10 TCID50 at 5 µM; hit rate 30% among 95; call rule not given here
Numbers without * were called inactive; i = inactive; u = inconclusive; x = no result shown; ! = a repeat was not active; [ ] = another dose, or the depositor's remark. The list is not random: actives were taken first. Their share in the collection is about 11%. Unless noted, the call rests on the fitted dose curve; in most records, active means well fitted inhibition curve with a large enough effect; inconclusive means small, poorly fitted or top-dose-only effect, or another doubt; inactive means no such curve, though single readings can be large or run the other way.

SMILES	Vaccinia mCherry	NS1 inh	Pf growth 48h	HCV inhibitor	Pf growth 96h	Vaccinia Venus	NS1 inh valid	others
CCOCCCNC(=S)N(CCN(C)C)Cc1cc2cc3c(cc2[nH]c1=O)OCCO3	x	3%	u	-8%	239%	x	x
Cc1cc(C)cc(NS(=O)(=O)c2ccc(NC(=S)NC(=O)c3cccs3)cc2)c1	u	13µM*	u	u	30%	u	-33
Cc1cc(C(=O)CSc2nnnn2C)c(C)n1-c1ccc2c(c1)OCCO2	x	4%	1%	-8%	x	x	x
CCN1CCN(S(=O)(=O)c2ccc(Cl)c(C(=O)N(CC)Cc3ccccc3)c2)CC1	-22%	x	u	u	-1%	-12%	x
COc1ccc(C2CC(c3ccccc3Cl)Nc3ncnn32)cc1OC (stereo unspecified)	i	4.5µM*	-29%	-11%	19%	-18%	u
CCOC(=O)N1CCC(c2nc(C)sc2C(=O)O)CC1	x	u	89%	12%	-10%	x	-3
Cn1c(O)c(C(c2ccccn2)c2c(O)n(C)c(=S)[nH]c2=O)c(=O)[nH]c1=S	-3%	-13%	6%	17%	19%	-5%	x
CC1=NN(c2ccc(C(=O)OC(C)C)cc2)C(=O)/C1=C\C=C\c1ccco1	x	11µM*	2.9µM*	u	u	x	3
COC(=O)C(NC(C)=O)(Nc1nc2ccc(C)cc2s1)C(F)(F)F (stereo unspecified)	-20%	8.9µM*	x	8%	-9%	-27%	-5
N#Cc1ccc(N2CCN(C(=O)c3cccc(F)c3)CC2)c(F)c1	-9%	6%	-8%	1%	-3%	5%	x
Cc1ccc(S(=O)(=O)N2CCOCC2)cc1C(=O)OCC(=O)N1CCCC1=O	-9%	x	x	22%	x	-8%	x
COc1ccc(-c2cc(C(=O)Nc3cc(C)n(Cc4ccc(Cl)cc4)n3)no2)cc1OC	u	5µM*	u	u	115%	u	-1
COc1ccc(NS(=O)(=O)c2ccc(OC)c(NC(=O)CCC3CCCC3)c2)cc1	-10%	u	6%	-12%	-18%	-23%	7
Cc1c(C)n(C)c2ccc(C(=O)NCCc3ccco3)cc12	x	-13%	u	u	-12%	x	x
O=c1c(C=NCc2cccs2)c(O)n(C2CCCCC2)c(=O)n1C1CCCCC1	-9%	1%	x	4%	u	-4%	x
CCCNC(=O)NC(=O)CSc1nnc(-c2ccncc2)n1CC	i	-1%	-2%	14%	-10%	-3%	x
O=C(CN1C(=O)CSc2ccccc21)N1CCc2ccccc21	x	u	-6%	0%	u	x	4
COc1ccc(S(=O)(=O)NCc2nc3nc(C)cc(C)n3n2)cc1	6%	x	x	10%	x	1%	x
Cc1noc(C)c1COc1ccccc1C(=O)N1CCN(S(=O)(=O)c2ccc(F)c(F)c2)CC1	x	x	x	15%	x	x	x
CCOC(=O)c1c(CN2CCN(Cc3ccccc3)CC2)n(C)c2cc(Br)c(OC)cc12	i	-1%	x	u	u	-9%	x
O=C(NCCCO)C(=O)NCC(c1ccc2c(c1)OCO2)N1CCN(c2ccc(F)cc2)CC1 (stereo unspecified)	x	2.2µM*	u	9%	-1%	x	-21
O=C(/C=C/c1ccc(Cl)cc1Cl)N1CCN(c2ccc([N+](=O)[O-])c(N3CCOCC3)c2)CC1	15%	-4%	-23%	u	u	-7%	x
Cn1cc([N+](=O)[O-])c(C(=O)n2cccn2)n1	-12%	u	26%	20%	-3%	-12%	0
COC(=O)CN(c1ccc(OC)cc1OC)S(=O)(=O)c1ccccc1[N+](=O)[O-]	-5%	-5%	0%	8%	4%	-4%	x
Cc1cc(NC(=O)/C=C/c2cccc(Cl)c2)n(-c2nc3ccccc3[nH]2)n1	-18%	1.8µM*	u	u	u	-15%	7
SMILES	Vaccinia mCherry	NS1 inh	Pf growth 48h	HCV inhibitor	Pf growth 96h	Vaccinia Venus	NS1 inh valid	others
Cc1nc(SCC(=O)NCc2ccco2)c2c3c(sc2n1)CCCC3	x	4.5µM*	x	u	u	u	u
Cc1cc2nc(-c3ccc(SCC(=O)Nc4ccc5c(c4)OCCO5)nc3)[nH]c2cc1C	i	1.3µM*	u	-19%	2.9µM*	-12%	-1
COc1ccc(-n2nc(C(=O)N(C)C)nc2-c2ccccc2)cc1	i	u	16%	22%	9.3µM*	-14%	16
CC(C)(C)n1nnnc1C(c1cccs1)N(Cc1ccccc1)Cc1cccnc1 (stereo unspecified)	0%[1.46 µM]	-60%	u	-2%	-21%	-19%	x
Cc1cc(=O)[nH]c(SCC(=O)Nc2nc(-c3ccccc3)c(-c3ccccc3)o2)n1	-15%	u	12%	3%	81%	-8%	-14
Cc1ccccc1Nc1nc(-c2cccnc2)nc2ccccc12	u	-8%	u	u	u	-23%	x
O=C(O)c1cccc2c1C(=O)c1ccc(-c3ccc(OC(F)(F)F)cc3)cc1S2(=O)=O	i	x	x	2%	x	-7%	x
O=C1CSC(=Nc2ccc(F)cc2)N1	x	6%	u	7%	u	x	x
CC(O)c1nc2ccccc2n1C1CCCCC1 (stereo unspecified)	i	2%	u	2%	-22%	-12%	x
COc1ccc(OC)c(-n2c(C)nc3cc(C(=O)O)ccc32)c1	x	14µM*	24%	18%	6%	u	19
CC(C)NC(=O)NC(=O)CN1C(=O)NC(Cc2c[nH]c3ccccc23)C1=O (stereo unspecified)	x	x	19%	10%	-8%	x	x
COC(=O)CCCC(=O)N1CCCC(C(=O)c2ccc(OC)cc2C)C1 (stereo unspecified)	x	u	4%	2%	15µM*	x	-11
COc1ccc([C@H]2/C=C\CN(S(=O)(=O)/C=C/c3ccccc3)[C@@H](C)C(=O)N2Cc2ccc(F)cc2)cc1	i	x	x	u	x	-9%	x
Cc1cccn2c(=O)c3cc(C(=O)NCCN4CCOCC4)n(Cc4ccccc4)c3nc12	x	-3%	31%	x	12%	x	x
Cc1nnc(NC(=O)CSc2ncc(-c3ccccc3)[nH]2)s1	x	4.5µM*	-2%	2%	42%	x	7
O=C(NCCSc1c(-c2ccccc2)[nH]c2ccccc12)c1cc2ccccc2oc1=O	-22%	11µM*	-16%	2%[8.37 µM]	-28%	-18%	-3
CC1CCC2(CC1)NC(=O)N(Cc1nc(-c3ccccc3)no1)C2=O (stereo unspecified)	-3%	8.9µM*	6%	-26%	x	-7%	-1	PR8 titer=8.5
C/C(=N/NC1=NCCN1)c1cn(C2=NCCN2)nc1C	x	3%	x	x	x	x	x
CCc1ccc(N=C2NC(=O)/C(=C/c3ccc(OCC(=O)O)c(OC)c3)S2)cc1	x	11µM*	-14%	-11%	u	x	46
